Compounds with a hit are over-represented: about 19% of the library has one in this group of screens.
uPA generation: cell surface uPA generation inhibition; Potency, µM (series often up to 38.3 µM), for the others: at the highest dose activity change, negative = inhibition, most hits filed as inhibitors; 330,000 compounds, 0.31% hits; cell surface uPA generation assay, qHTS; active = well fitted inhibition curve with a large enough effect; inconclusive = small, poorly fitted or top-dose-only effect; inactive = no such curve, though single readings can be large or run the other way; tested in mouse RAW 264.7 cells; note: potency is the fitted concentration of half-maximal effect; nearly all actives have a fitted effect of over 55% in size
IL1B secr inh: blocks inflammasome-driven IL-1 beta release | AID 743279 | 360,000 compounds, 4.7% hits | THP-1 LPS/ATP IL-1B secretion, AlphaLISA, 16 h; active compounds read low | activity change, % at 57.5 µM; in the data active = activity change below about -50%; inconclusive = mostly about -30% to -49%
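THP-1 cells pretreated 1 hr with compounds (up to 57.5 uM final), then stimulated with LPS (250 ng/mL final) plus ATP (1.25 mM final); secreted IL-1B measured by AlphaLISA after 16 hr, decreased signal indicating inhibition.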
DT40 TDP1 CPT: DT40-hTDP1 cell growth loss with CPT; chicken DT40 Tdp1-/-;hTDP1 cells + 20 nM CPT, ATP luminescence, 48 h; Potency, µM (top dose mostly 46.2 µM), inactives show at the top dose activity change, negative = growth inhibition, hits mostly inhibitors; 420,000 compounds, 12% hits; note: potency is the fitted concentration of half-maximal effect; nearly all actives have a fitted effect of over 55% in size
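Chicken DT40 Tdp1-/- cells stably complemented with human TDP1 were seeded at 400 cells/well in medium containing 20 nM camptothecin, exposed to pin-transferred compounds, and grown at 37 °C for at least 48 hr. Viability was read as ATP luminescence.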
HT1080 IDH1KD tx: kills HT-1080 cells with IDH1 knockdown | Potency, µM (doses to about 46.1 µM), inactives show top-dose activity, negative = toxicity, usual class: cytotoxic | 360,000 compounds, 2% hits | HT-1080 IDH1 knockdown viability, ATP luminescence, 48 h;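 note: potency is the fitted concentration of half-maximal effect; 0% = DMSO wells and -100% = cell-free medium wells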
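Luminescent ATP read-out (CellTiter-Glo, 10 min at room temperature) after 48 h compound exposure at 37 °C gave viability of IDH1-knockdown HT-1080 cells. Activity was normalised to DMSO and cell-free wells, then fitted as concentration-response curves.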
TDP1 cell noCPT: qHTS for Inhibitors of human tyrosyl-DNA phosphodiesterase 1 (TDP1): qHTS in cells in absence of CPT; AID 686978, 2013; DT40 Tdp1-/- hTDP1 cells, no CPT, ATP luminescence, 48 h; Potency, µM (doses to about 46.2 µM), inactives show top-dose activity change, negative = growth inhibition, most hits filed as inhibitors; 420,000 compounds, 15% hits; note: potency is the fitted concentration of half-maximal effect; nearly all actives have a fitted effect of over 55% in size
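Chicken DT40 Tdp1-/- cells complemented with human TDP1, screened without camptothecin (DMSO vehicle only), 400 cells/well. Compounds pin-transferred, cells incubated at 37 °C for at least 48 hr. Growth read as ATP-dependent luminescence (CellTiter-Glo, 30 min at RT).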
HT1080NT lethal: kills 2HG-producing HT-1080-NT fibrosarcoma cells; HT-1080-NT fibrosarcoma viability, CellTiter-Glo ATP luminescence, 48 h; Potency, µM (series often up to 46.1 µM), for the others: at the top dose activity, negative = less viability, usual class: cytotoxic; 360,000 compounds, 1.6% hits; AID 686970;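 note: NT is the 2HG producing partner of a matched IDH1 knockdown line; potency is the fitted concentration of half-maximal effect; 0% = DMSO-treated cells and -100% = media-only wells without cells; nearly all actives have a fitted effect of over 55% in size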
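750 cells/well, RPMI + 5% FBS; 2 h settle, compound pin-transfer, 48 h at 37 degrees C. CellTiter-Glo 10 min RT, luminescence. Normalized to DMSO and media-only wells.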
The depositor's hits bear a star; ? = inconclusive; . = not tested or not shown; [ ] = remark or other dose. Unless noted, calls come from the whole dose curve; as a rule, active = well fitted curve in the direction sought with a large enough effect; inconclusive = small, poorly fitted or top-dose-only effect, or another doubt; inactive = no such curve, though single readings can be large; an effect the other way counts as inactive or inconclusive. Unless noted, % is set by controls: 0 for no effect and ±100 for the full control effect.

SMILES	uPA generation	IL1B secr inh	DT40 TDP1 CPT	HT1080 IDH1KD tx	TDP1 cell noCPT	HT1080NT lethal
O=c1[nH][nH]c2c1[C@H](c1ccc(Cl)cc1)O[C@H](C1CC1)C2	.	-20	?	-13%	-26%	-5%
CCCCc1nn2c(=O)cc(COC(=O)c3ccc(NC(=O)c4cccs4)cc3)nc2s1	.	.	-22%	.	-19%	.
COc1cccc(NC(=O)CN(C)C(=O)c2cc(-c3cccc(Br)c3)nc3ccccc23)c1	-11%	-55*	?	-26%	16µM*	?
CCc1ccc(-c2cc(C)no2)cc1S(=O)(=O)N1CCC(C)CC1	-2%	39	?	-17%	23µM*	3%
COc1cc(Cl)c(CN2CCCC(CO)(Cc3cccc(Cl)c3)C2)cc1OC (centres undefined)	4%	11	18µM*	-25%	?	-26%
Cc1ccc(CN(C)C(=O)c2cc(COc3ccc(F)cc3Cl)on2)o1	2%	-16	?	-3%	-22%	0%
CC1CC(C)CN(S(=O)(=O)c2ccc3c(c2)CC(C)N3C(=O)C2CC2)C1 (centres undefined)	8%	-5	18µM*	-7%	15µM*	-3%
COc1ccccc1-c1nc(SCC(=O)c2ccccc2)n[nH]1	.	.	?	.	16µM*	.
CN1CCN(c2ccc(S(=O)(=O)N3CCCCC3)cc2NC(=O)/C=C/c2ccc(OC(F)F)cc2)CC1	-9%	-80*	?	?	-86%	?
CCOC(=O)c1c(C)[nH]c(CCC(=O)NCCCN2CCN(c3ccc(F)cc3)CC2)c1C	.	.	21µM*	.	10µM*	.
O=C1NC[C@H](CCCCN2C[C@H](Cc3ccc(O)cc3)N(CC3CCCCC3)C(=O)C2=O)N(CCc2ccc(O)cc2)C1=O	.	9	2%	9%	-6%	23%
COc1ccc2[nH]c3c(c2c1)CCN1C(=O)C(CC(=O)NC(C)(C)C)C[C@H](C(=O)N(C(C)C)C(C)C)[C@@]31C (some centres undefined)	-7%	-11	?	-5%	?	1%
Cc1nc(Nc2nc3ccccc3o2)nc2c1CCC2	-4%	-22	?	-15%	21µM*	-1%
CCCCCC(=O)NC(=S)NNC(=O)CC	5%	87	16µM*	5%	?	2%
COC(=O)[C@@]12C[C@@H](CC(=O)NCc3cccc(C(F)(F)F)c3)C(=O)N(CCc3ccc(OC)c(OC)c3)C1=CCC(C)(C)C2	.	?	9.2µM*	?	12µM*	?
COc1ccc2c(c1)n([O-])c1c([n+]2=O)CCC1	0%	-2	-23%	10%	17%	9%
Cc1ccc(NC(=O)c2ccc(CSc3ccccn3)cc2)c(O)c1	-12%	-12	-20%	1%	?	0%
OC(COc1ccc2cc(Br)ccc2c1)CN1CCOCC1 (centres undefined)	-5%	-26	18µM*	?	?	-27%
CC(=O)c1ccc(S(=O)(=O)N2CCN(c3ccnc4cc(Cl)ccc34)CC2)cc1	.	?	8.2µM*	-15%	7.3µM*	-15%
CCn1c(-c2ccccc2F)nc2cc(NC(C)=O)cc(C(=O)N(C)Cc3ccc4nccnc4c3)c21	.	.	?	.	-20%	.
COc1ccc(NC(=O)COC(=O)Cc2c(F)cccc2Cl)cc1OC	3%	15	-3%	-15%	-28%	0%
CCCS(=O)(=O)NC(=O)C1(C)CCN(C(=O)c2ccc(OC)cc2OC)C1 (centres undefined)	.	-18	-4%	6%	0%	22%
COC(=O)C1CCN(Cc2ccc3c(c2)CN(C(=O)c2cc4ccccc4n2C)CCO3)CC1	.	.	12%[9.04 µM]	.	?	.
COCCn1c(=O)c(C)nc2cnc(Oc3ccc(OC)cc3)nc21	.	.	-29%	.	-22%	.
CCc1sc(Nc2ccc(Cl)cc2)nc1-c1cc2cccc(OC)c2oc1=O	.	.	?	.	21µM*	.
SMILES	uPA generation	IL1B secr inh	DT40 TDP1 CPT	HT1080 IDH1KD tx	TDP1 cell noCPT	HT1080NT lethal
COc1cc(N2C(=O)C=CC2=O)c(OC)cc1Cl	-12%	?	1.8µM*	?	1.3µM*	18µM*
O=C(Nc1ccnn1C1CCN(Cc2cccc(F)c2F)CC1)C1CCCC1	15%	0	2%	0%	-4%	4%
Cc1ccc(NC(=O)c2ccncc2)cc1S(=O)(=O)N(C)C	8%	29	1%	7%	-17%	7%
CN1CCN(c2ccc(S(=O)(=O)N3CCCCC3)cc2NC(=O)COc2ccc(F)cc2)CC1	0%	?	?	-15%	?	1%
COc1ccc(CN(C)CC(=O)Nc2cccc(S(=O)(=O)N3CCCC3)c2)cc1F	4%	14	?	-1%	18µM*	-1%
OC[C@@H]1CN(Cc2ccncc2)C[C@H](n2cnc3c(NC4CCCC4)ncnc32)O1	.	12	-20%	24%	-3%	6%
COc1ccc(NC(=O)c2ccc3c(c2)S(=O)(=O)c2ccccc2C3=O)cc1	12%	-1	-10%	21%	-6%	12%
Cc1ccc2nc(-c3cccc(NC(=O)c4ccco4)c3)[nH]c2c1	0%	1	?	?	-23%	?
N#CC1=C(N)Oc2cc(N)ccc2C1c1ccc(F)cc1 (centres undefined)	-14%	-5	?	?	?	-22%
CCN1CCN(c2cc(C)c3cc(NC(=S)N(CC)CC)ccc3n2)CC1	-2%	-9	?	-7%	?	-11%
CCOC(=O)N/N=C(/C)c1cccc(-n2cnnn2)c1	1%	2	-3%	2%	-16%	13%
Cc1ccc2nc(-c3ccccc3)cc(C(=O)N3CCN(S(=O)(=O)c4c(C)noc4C)CC3)c2c1	3%	-12	?	-11%	23µM*	-3%
COc1ccc(C(=S)N2CCOCC2)cc1OC(=O)c1ccccc1Cl	-1%	10	1%	1%	-6%	-1%
Cc1c(C(=O)O)cnc2c([N+](=O)[O-])cnn12	0%	27	10µM*	4%	18µM*	11%
CC(=O)/C(N=Nc1cc2c(cc1[N+](=O)[O-])OCCO2)=C(\C)O	6%	29	?	-15%	26µM*	-12%
COc1ccc(N2CCN(C(CNS(=O)(=O)c3ccc4c(c3)OCCO4)c3ccco3)CC2)cc1 (centres undefined)	-4%	-6	13µM*	-14%	?	-9%
CC(=O)OC1C=C[C@]2(C)C(CC(OC(C)=O)[C@@]3(C)C4=CC(=O)OC(c5ccoc5)[C@]4(C)CCC23)C1(C)C (some centres undefined)	.	.	?	.	21µM*	.
COc1cc(CN2CCOc3ccc(CN4CCC(Oc5cccnc5)CC4)cc3C2)ccc1F	.	.	?	.	21µM*	.
Cc1cccc(CN2[C@H](COC(=O)Nc3ccccc3)C=CS2(=O)=O)c1	.	2	?	-7%	?	-6%
Cc1ccccc1S(=O)(=O)Cc1ccc(C(=O)N2CCN(c3cccc(Cl)c3)CC2)o1	.	.	4.1µM*	.	4.6µM*	.

Bioassay records: PubChem BioAssay, National Center for Advancing Translational Sciences (NCATS)
